Screening results (PubChem BioAssay)
ALOX12 inh: ALOX12 (human) lipoxygenase inhibition. AID 1671190. Potency, µM (highest dose often 108 µM), actives largely listed as inhibitors. hit rate 1.1% among 580,000. P18054. purified 12hLO, xylenol orange hydroperoxide absorbance; active = well fitted inhibition curve with a large enough effect; inconclusive = small, poorly fitted or top-dose-only effect, or another doubt; inactive = no such curve, though single readings can be large or run the other way
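Purified human 12hLO at 150 nM in 25 mM Hepes, 0.01% Triton X-100, pH 7.0, preincubated 15 min at room temperature with compound. Reaction started with 40 uM arachidonic acid, 30 min at room temperature. Hydroperoxide measured by Fe-xylenol orange, 573/405 nm absorbance ratio.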
ClpP mod: qHTS Assay for Activators of ClpP | Potency, µM (top dose mostly 57.5 µM) | AID 651965, 2013 | hit rate 1.9% among 340,000 | purified B. subtilis ClpP, FRET peptide cleavage, 20 min; active = well fitted falling curve with a large enough effect; inconclusive = small, poorly fitted or top-dose-only effect; inactive = no such curve, though single readings can be large or run the other way; also: the source files actives as falling curves though it sought activators and does not explain the sign; nearly all actives have a fitted effect of over 65% in size
Target sequence (P80244 whole entry, looked up): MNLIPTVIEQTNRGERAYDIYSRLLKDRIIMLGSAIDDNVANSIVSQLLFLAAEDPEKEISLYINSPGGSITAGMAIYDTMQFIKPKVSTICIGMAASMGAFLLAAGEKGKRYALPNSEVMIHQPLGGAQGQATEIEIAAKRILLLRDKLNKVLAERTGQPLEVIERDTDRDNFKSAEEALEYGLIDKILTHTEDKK
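Purified B. subtilis ClpP, 10 microg/mL final in Tris/HCl pH8 with KCl, BSA, glycerol and Tween-20, cleaved an Abz/nitrotyrosine-quenched decapeptide. Fluorescence (ex 320, em 430) was read at 0 and 20 min at room temperature. Delta was normalized to 5.8 microM ADEP and DMSO/no-enzyme controls.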
Chronic BCR inh: blocks chronic active B-cell receptor signaling. ABC-DLBCL IkBa-CBG/CBR reporter, luminescence ratio, 4 h. Potency, µM (titrated, usually from 46.1 µM), usual class: inhibitors. hit rate 0.05% among 340,000. AID 493014; active = well fitted inhibition curve with a large enough effect in the signal ratio, with a control signal flat, not every such curve was filed as active; inconclusive = small, poorly fitted or top-dose-only effect, or effect the other way, or a change in a side signal; the % refers to the signal ratio
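TMD8 human ABC-DLBCL cells with doxycycline-inducible IκBα–green luciferase fusion and unfused red luciferase, in 0.5% FBS medium; compounds up to 46 uM, 4 h at 37C. Green/red luminescence ratio, filter-overlap corrected, fitted to concentration-response curves.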
hERG WT inh: blocks the wildtype human KCNH2 potassium channel; Q12809; activity change, % at 1.84 µM; U2OS, BacMam KCNH2, thallium flux FluxOr; active compounds read low; hit rate 0.37% among 340,000;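 active = maximum activity change below -70%; inconclusive = maximum activity change between -70% and -50%; inactive = maximum activity change above -50%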
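U2OS cells transduced with wild-type KCNH2 virus are loaded with FluxOr dye for 45 min, and thallium flux is measured in kinetic reads before and after stimulation buffer. Rate constants are normalized to DMSO controls.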
LDHA block: inhibitors of human lactate dehydrogenase A; purified LDHA, NADH/diaphorase-resazurin fluorescence; active compounds read low; P00338; hit rate 0.15% among 480,000; activity change, % (values are at about 110 or 230 µM); in the data active = activity change below about -30%; inconclusive = mostly about -25% to -30%
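Remaining NADH was detected by diaphorase (0.133 mg/mL) converting 37 µM resazurin to fluorescent resorufin, read at 0 and 20 minutes. The preceding 5-minute room-temperature reaction used 2 nM LDHA, 0.2 mM sodium pyruvate and 0.06 mM NADH at pH 7.4.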
KCNH2 3.1 block: blocks the human KCNH2 3.1 channel isoform. U2OS KCNH2 3.1, thallium flux FluxOr; active compounds read low. activity change, % (tested at about 1.8 µM). hit rate 0.95% among 340,000. AID 720553;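 active = maximum activity change below -70%; inconclusive = maximum activity change from -70% to -50%; inactive = maximum activity change above -50%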;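 also: thallium influx rate constant from kinetic fluorescence after stimulation buffer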
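Normalized rate constant (relative to positive and negative DMSO controls) derived from a 2 min kinetic fluorescence read after stimulation; U2OS cells expressing the 3.1 isoform via virus at 1.77 x 10^8 /mL.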
A number is an active result. Only some compounds are listed: those with a hit (about 3% of all), similar ones and a draw of the others.

Screening CCOC(=O)c1ccc2c(c1)[n+](CC)c(C)n2-c1ccccc1 returned ALOX12 inh inconclusive, Chronic BCR inh inactive, hERG WT inh inactive, LDHA block inactive and KCNH2 3.1 block inactive.
Cc1cccc(NC(=S)N/N=C2/CCCCc3ccccc32)c1 was read as ALOX12 inh 32µM, ClpP mod inactive, Chronic BCR inh inconclusive, hERG WT inh inactive, LDHA block inactive and KCNH2 3.1 block inactive.
COc1ccc(N2CCN(CCC(O)c3ccc4ccccc4c3)CC2)cc1 (stereo not drawn) was read as ALOX12 inh inactive, ClpP mod inactive, Chronic BCR inh inactive, hERG WT inh inconclusive, LDHA block inactive and KCNH2 3.1 block -103.
Screening CCNC(=O)Cn1cnc2c(c(C)c(C)n2-c2ccc(Cl)cc2)c1=O returned ALOX12 inh inactive and LDHA block inactive.
For CC(=O)N(Cc1cccnc1)c1cccc(-c2nc3ccccc3s2)c1 the results were ALOX12 inh inactive, ClpP mod 14µM, Chronic BCR inh inconclusive, hERG WT inh inactive, LDHA block inactive and KCNH2 3.1 block inactive.
`O=C(NC1CC1)c1nc(Cn2cc([N+](=O)[O-])cn2)no1` gave ALOX12 inh inactive, ClpP mod inactive, Chronic BCR inh inactive, hERG WT inh -73, LDHA block inactive and KCNH2 3.1 block inactive.
`O=C(CSC1CCCCC1)N1CCN(c2ccccc2)CC1` gave ALOX12 inh inconclusive, ClpP mod inactive, Chronic BCR inh inactive, hERG WT inh inactive, LDHA block inactive and KCNH2 3.1 block inactive.
For COc1cc2c(C#N)c(N3CCN(C)CC3)nc(N)c2c(N)n1 the results were ALOX12 inh inactive and Chronic BCR inh inactive.
For C/C(=N/O)c1cc(C(C)(C)C)cc2c1CCC2(C)C the results were ALOX12 inh inactive and LDHA block inactive.
O=C(Nc1ccc([N+](=O)[O-])cc1)C(c1ccccc1)c1ccccc1 was read as ALOX12 inh inactive, ClpP mod inactive, hERG WT inh inactive, LDHA block inactive and KCNH2 3.1 block -79.
`O=C(Cn1cc(SCc2ccc(Cl)cc2)c2ccccc21)N1CCOCC1` gave ALOX12 inh inconclusive, ClpP mod inactive, Chronic BCR inh inconclusive, hERG WT inh inactive, LDHA block inactive and KCNH2 3.1 block inactive.
For COc1ccccc1/C=C/C=C(/C#N)C(=O)Nc1ccccc1C(=O)O the results were ALOX12 inh 7.1µM and LDHA block inactive.
Screening Cc1ccc(-c2nn3c(C)nnc3s2)cc1N returned ALOX12 inh inactive, ClpP mod inactive, Chronic BCR inh inactive, hERG WT inh -289, LDHA block inactive and KCNH2 3.1 block inactive.
Screening COc1ccccc1C1NC(=S)NC2=C1CCc1ccccc12 (stereo not drawn) returned ALOX12 inh 28.2µM and LDHA block inactive.
Screening CCOc1ccccc1CN1C[C@@H]2C(=O)N(CCN3CCc4ccccc4C3)C(=O)[C@@H]2C1 returned ALOX12 inh inactive.
For Cc1cc(O)c2c(c1O)C(=O)C(O)=C(O)C2=O the results were ALOX12 inh 28.2µM.
Screening COc1ccc(C(=S)NCS(=O)(=O)c2ccc(C)cc2)cc1 returned ALOX12 inh 16µM, ClpP mod inactive, Chronic BCR inh inconclusive, hERG WT inh -148, LDHA block inactive and KCNH2 3.1 block inactive.
For Oc1ccc(C2(c3ccccc3O)CCCCC2)cc1 the results were ALOX12 inh inconclusive and LDHA block inactive.
Screening CCn1c(SCC(=O)NCc2ccco2)nnc1-c1cccs1 returned ALOX12 inh inactive, ClpP mod inactive, Chronic BCR inh inconclusive, hERG WT inh inactive, LDHA block inactive and KCNH2 3.1 block -74.0.
For Cc1ccc(-c2csc(Nc3ccc(S(N)(=O)=O)cc3)n2)cc1C the results were ALOX12 inh 45µM and LDHA block inactive.
For Cc1cccc(OCCCCn2c(C3CC(=O)N(c4ccc(C)cc4C)C3)nc3ccccc32)c1 (stereo not drawn) the results were ALOX12 inh 17.8µM, ClpP mod inactive and LDHA block inactive.
CNC(=S)NN(c1ccccc1)c1ccccc1 was read as ALOX12 inh inactive, ClpP mod inactive, Chronic BCR inh inactive, hERG WT inh inactive, LDHA block inactive and KCNH2 3.1 block inactive.
For COc1ccc2ccccc2c1C1CC(=O)N2CN(C)CSC2=C1C#N (stereo not drawn) the results were ALOX12 inh inconclusive, ClpP mod inactive, Chronic BCR inh inactive, hERG WT inh inactive, LDHA block inactive and KCNH2 3.1 block inactive.
Screening COc1c(N)c2ccccc2[nH]c1=O returned ALOX12 inh inactive, ClpP mod 32µM, Chronic BCR inh inactive, hERG WT inh inactive, LDHA block inactive and KCNH2 3.1 block inactive.
`Cn1c(N)c(C(=O)COC(=O)CNC(=O)c2ccccc2Cl)c(=O)n(C)c1=O` gave ALOX12 inh inactive, ClpP mod inactive, Chronic BCR inh inactive, hERG WT inh inactive, LDHA block inactive and KCNH2 3.1 block inactive.
`Cc1cccc(NC(=O)c2ncn3c2C(=O)N(C)CC3)c1` gave ALOX12 inh inactive, ClpP mod inactive, hERG WT inh inactive, LDHA block inactive and KCNH2 3.1 block -82.6.
`O=C(Nc1ccccn1)c1cc(-c2ccncc2)nc2ccccc12` gave ALOX12 inh inactive and LDHA block inactive.
CCC(C(=O)c1ccccc1)n1c(N2CCN(C)CC2)nc2c1c(=O)n(C)c(=O)n2C (stereo not drawn) was read as ALOX12 inh inactive and LDHA block inactive.
`CCc1cc(=O)n(CC(=O)N2CCCCC2CC)c(-c2ccccc2)n1` (stereo not drawn) gave ALOX12 inh inactive and LDHA block inactive.
For Cc1ccc(C(=O)/C=C/c2ccc(-c3cccc(Cl)c3Cl)o2)cc1 the results were ALOX12 inh 14µM and LDHA block inactive.
`O=C(NCCc1ccccc1)C(c1ccccc1F)N(C(=O)c1csnn1)C1CC1` (stereo not drawn) gave ALOX12 inh inactive, Chronic BCR inh inactive, hERG WT inh inactive, LDHA block inactive and KCNH2 3.1 block -86.
OCc1cnc2ccccc2c1 was read as ALOX12 inh inactive and LDHA block inactive.
